Data: PubChem BioAssay AID1016 (Sanford-Burnham Center for Chemical Genomics, 2008)
The whole screen tested about 200,000 compounds, of which about 330 (0.17%) were called active. This excerpt belongs to a sample that is enriched for actives. Values without a mark were called inactive.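 How the source made its calls: active means activation factor of 2 or more at 20 µM, a signal rise over negative controls twice the positive control's; inactive means the rest.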

What follows are compounds tested on alkaline phosphatase, intestinal [Bos taurus] (assay: IAP enzyme activity enhancers – biochemical, bovine IAP, CDP-star luminescence, primary screen (AID 1016)). Conditions: purified bovine IAP, 30 min, at 20 µM, stronger effect = higher value.

**Q.** How did the activation factor turn out when `Cc1cc(C)cc(NC(=S)NC2CC3CCCC(C2)N3Cc2cccs2)c1` (stereo not given) was run?
**A.** The activation factor was 3 (active).

**Q.** With `CN(C)CC1CCCCC1OC(=O)c1ccc(Cl)c(Cl)c1` (stereo not given) as the compound, how does the activation factor read?
**A.** The activation factor was 1.

**Q.** How did the activation factor turn out when `CN(C)C(=O)Oc1ccc(OCc2cccc[n+]2C)cc1` was run?
**A.** Its activation factor is 1.

**Q.** How did the activation factor turn out when `CCOC(=O)C1SC2(C(F)(F)C(F)F)CC1(O)c1c(c(OC)c3occc3c1OC)O2` (stereo not given) was run?
**A.** The activation factor was 0.9.

**Q.** How did the activation factor turn out when `COP(=O)(OC)C(NC(=O)c1ccc(C)cc1)C(Cl)(Cl)Cl` (stereo not given) was run?
**A.** Its activation factor is 0.8.
